In PubChem BioAssay (EPA / NIEHS):
Results filed as inconclusive are left out. Calls of active or inactive are those of the source. The calls were made as follows, unless noted: active = hit-call score of the fitted dose curve at least 0.9, where 1 is the maximum; inactive = score below 0.9.

What was measured:
[1] = target: human Thyroid Receptor alpha (THRa1), THRA (gene 7067) (UniProt P10827); test: ATG_THRa1_TRANS: Attagene TRANS-FACTORIAL HepG2 Assay for human Thyroid Receptor alpha (THRa1) (AID 2283014; active = hit-call score of the fitted dose curve at least 0.9, where 1 is the maximum)
In short: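 Transcripts from GAL4-UAS-driven reporters, measured after 24 h compound exposure by RT-PCR plus capillary electrophoresis of 6-FAM-labeled fragments, were fitted for gain of signal relative to DMSO. Cells: transiently transfected HepG2 expressing NR-Gal4 chimeras.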

[2] = target: human Retinoid X Receptor beta (RXRb), RXRB (gene 6257) (UniProt P28702); test: ATG_RXRb_TRANS: Attagene TRANS-FACTORIAL HepG2 Assay for human Retinoid X Receptor beta (RXRb) (AID 2283013; active = hit-call score of the fitted dose curve at least 0.9, where 1 is the maximum)
In short: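 Multiplexed TRANS reporter assay in HepG2; 24 h dosing; reporter mRNA by RT-PCR/CE fluorescence; gain-of-signal relative to DMSO.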

[3] = read-out: E-selectin (Homo sapiens) (UniProt P16581); test: BSK_3C_Eselectin: BioMAP Diversity Plus: 3C Assay for Eselectin Biomarker Activity (AID 2283015); details: primary human endothelial cells (HUVEC); actives raise or lower the signal;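 as to outcome: cell surface E-selectin protein quantified by ELISA 24 h after dosing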
In short: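 E-selectin ELISA readout, fitted bidirectionally relative to DMSO, taken 24 h post-dosing in HUVEC cultures of the 3C system. Overt cytotoxicity tracked with sulforhodamine B staining of parallel wells.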

[4] = read-out: Interleukin-1 alpha (IL1a), IL1A (gene 3552); test: BSK_BE3C_IL1a: BioMAP Diversity Plus: BE3C Assay for Interleukin-1 alpha (IL1a) Biomarker Activity (AID 2283016); details: primary human bronchial epithelial cells; actives raise or lower the signal
In short: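 Cultures of primary human bronchial epithelial cells receive test chemical. After 24 h, IL-1a is quantified by ELISA, while parallel wells are fixed in TCA and SRB-stained for total protein. Changes in either direction are fitted relative to DMSO.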

[5] = read-out: Monocyte Chemoattractant Protein-1 (MCP1), CCL2 (gene 6347); test: BSK_3C_MCP1: BioMAP Diversity Plus: 3C Assay for Monocyte Chemoattractant Protein-1 (MCP1) Biomarker Activity (AID 2283017); details: primary human endothelial cells (HUVEC); actives raise or lower the signal
In short: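 MCP-1 was measured by ELISA 24 h after dosing in primary HUVEC 3C cultures and fitted in both directions relative to DMSO; cytotoxicity was checked by SRB total-protein staining in parallel wells.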

[6] = read-out: Monocyte Chemoattractant Protein-1 (MCP1), CCL2 (gene 6347); test: BSK_4H_MCP1: BioMAP Diversity Plus: 4H Assay for Monocyte Chemoattractant Protein-1 (MCP1) Biomarker Activity (AID 2283018); details: primary human endothelial cells (HUVEC); actives raise or lower the signal
In short: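 Readout: MCP-1 ELISA on compound-treated HUVEC, sampled 24 h post-dosing. Baseline and negative control DMSO; bidirectional fit. Overt toxicity checked alongside by sulforhodamine B protein staining at time of biomarker measurement.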

[7] = read-out: Human Leukocyte Antigen - DR isotype (HLADR), HLA-DRA (gene 3122); test: BSK_3C_HLADR: BioMAP Diversity Plus: 3C Assay for Human Leukocyte Antigen - DR isotype (HLADR) Biomarker Activity (AID 2283019); details: primary human endothelial cells (HUVEC); actives raise or lower the signal;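 as to outcome: ELISA of cell-surface HLA-DR on HUVEC 24 h after dosing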
In short: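 Bidirectional fitting against DMSO was applied to the HLA-DR ELISA signal from human umbilical vein endothelial cells, 24 h post-dose. Cytotoxicity came from parallel SRB total-protein staining; 3C proliferation was counted by SRB at 48 h.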

[8] = read-out: Interleukin-8 (IL8), CXCL8 (gene 3576); test: BSK_3C_IL8: BioMAP Diversity Plus: 3C Assay for Interleukin-8 (IL8) Biomarker Activity (AID 2283020); details: primary human endothelial cells (HUVEC); actives raise or lower the signal
In short: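 Human vascular endothelial cells (umbilical vein) in the 3C system; IL-8 level detected by ELISA at 24 h post-dose, with DMSO as baseline.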

Sequence of human Thyroid Receptor alpha (THRa1), THRA (gene 7067) (P10827 whole entry, looked up, the tested form may be a part): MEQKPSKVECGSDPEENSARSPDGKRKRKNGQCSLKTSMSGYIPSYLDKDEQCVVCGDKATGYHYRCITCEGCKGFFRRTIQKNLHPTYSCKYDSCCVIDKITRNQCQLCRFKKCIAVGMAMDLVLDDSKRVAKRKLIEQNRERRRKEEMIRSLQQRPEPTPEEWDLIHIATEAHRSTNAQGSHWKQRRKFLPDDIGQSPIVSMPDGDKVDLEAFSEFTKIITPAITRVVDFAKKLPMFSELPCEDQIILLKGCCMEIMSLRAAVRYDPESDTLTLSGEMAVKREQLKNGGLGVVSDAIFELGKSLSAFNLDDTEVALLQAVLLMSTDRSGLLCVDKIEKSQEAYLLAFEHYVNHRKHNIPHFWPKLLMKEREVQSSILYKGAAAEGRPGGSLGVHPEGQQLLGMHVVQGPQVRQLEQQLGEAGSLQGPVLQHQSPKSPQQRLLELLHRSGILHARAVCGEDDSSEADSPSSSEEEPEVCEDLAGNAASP
Sequence of E-selectin (Homo sapiens) (P16581 whole entry, looked up): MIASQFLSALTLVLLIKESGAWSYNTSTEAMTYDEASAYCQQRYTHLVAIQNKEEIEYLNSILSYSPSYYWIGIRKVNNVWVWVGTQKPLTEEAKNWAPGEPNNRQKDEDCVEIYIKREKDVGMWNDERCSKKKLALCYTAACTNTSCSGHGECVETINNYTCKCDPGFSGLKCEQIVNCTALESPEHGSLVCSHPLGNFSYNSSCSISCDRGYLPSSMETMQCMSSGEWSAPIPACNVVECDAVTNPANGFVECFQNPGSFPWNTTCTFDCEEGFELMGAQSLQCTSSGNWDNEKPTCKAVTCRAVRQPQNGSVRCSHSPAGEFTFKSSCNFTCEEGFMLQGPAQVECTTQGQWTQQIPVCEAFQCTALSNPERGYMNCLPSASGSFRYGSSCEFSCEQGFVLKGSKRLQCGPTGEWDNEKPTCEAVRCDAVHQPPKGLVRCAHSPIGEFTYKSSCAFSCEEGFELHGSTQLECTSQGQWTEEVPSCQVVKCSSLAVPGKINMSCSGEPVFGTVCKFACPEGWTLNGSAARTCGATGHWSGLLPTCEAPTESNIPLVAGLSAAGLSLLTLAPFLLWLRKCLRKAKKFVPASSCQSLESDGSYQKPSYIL
Sequence of human Retinoid X Receptor beta (RXRb), RXRB (gene 6257) (P28702 whole entry, looked up): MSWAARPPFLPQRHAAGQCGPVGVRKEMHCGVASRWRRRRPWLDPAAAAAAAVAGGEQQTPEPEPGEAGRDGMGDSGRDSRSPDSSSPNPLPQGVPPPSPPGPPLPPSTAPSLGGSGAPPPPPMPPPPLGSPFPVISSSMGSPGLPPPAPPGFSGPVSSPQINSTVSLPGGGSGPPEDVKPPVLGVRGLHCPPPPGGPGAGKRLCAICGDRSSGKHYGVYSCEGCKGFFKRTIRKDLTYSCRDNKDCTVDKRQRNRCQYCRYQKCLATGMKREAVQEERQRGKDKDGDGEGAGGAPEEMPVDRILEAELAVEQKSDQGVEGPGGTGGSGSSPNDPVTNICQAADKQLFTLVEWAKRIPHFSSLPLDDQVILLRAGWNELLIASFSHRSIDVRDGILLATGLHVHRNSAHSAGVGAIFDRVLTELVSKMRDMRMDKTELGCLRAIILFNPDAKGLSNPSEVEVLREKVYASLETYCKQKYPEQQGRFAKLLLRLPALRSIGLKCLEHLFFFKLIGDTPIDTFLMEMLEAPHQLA

**Q.** How did the outcome [1] turn out when `NC(=O)Nc1ccc(Cl)cc1` was run?
**A.** inactive

**Q.** Which outcome [1] does the source give for `Cc1ccc(C=O)cc1` here?
**A.** inactive

**Q.** With `CC(=O)O[C@]1(C(C)=O)CC[C@H]2[C@@H]3C[C@H](C)C4=CC(=O)CC[C@]4(C)[C@H]3CC[C@@]21C` as the molecule, how does the AC50 [2] read?
**A.** 2.34 µM (active)

**Q.** And the outcome [3]?
**A.** inactive

**Q.** And the outcome [4]?
**A.** inactive

**Q.** What about the outcome [5] of the same molecule?
**A.** inactive

**Q.** And the outcome [6]?
**A.** inactive

**Q.** And the AC50 [7]?
**A.** 10 µM (active)

**Q.** And the outcome [8]?
**A.** inactive

**Q.** How did the outcome [2] turn out when `O=C(O)c1ccc([N+](=O)[O-])cc1` was run?
**A.** inactive

**Q.** And the outcome [3]?
**A.** inactive

**Q.** And the outcome [4]?
**A.** inactive

**Q.** What about the outcome [5] of the same molecule?
**A.** inactive

**Q.** And the outcome [6]?
**A.** inactive

**Q.** What about the outcome [7] of the same molecule?
**A.** inactive

**Q.** And the outcome [8]?
**A.** inactive

**Q.** For `NC(N)=NC(=O)c1nc(Cl)c(N)nc1N`, which outcome [1] is on record?
**A.** inactive

**Q.** `CC1CCC(C(C)CS)CC1S` (configuration not stated) was tested. Which AC50 [2] did it give?
**A.** 59.9 µM (active)

**Q.** And the AC50 [3]?
**A.** 30.6 µM (active)

**Q.** And the AC50 [4]?
**A.** 20 µM (active)

**Q.** What about the AC50 [5] of the same molecule?
**A.** 20 µM (active)

**Q.** What about the AC50 [6] of the same molecule?
**A.** 20 µM (active)

**Q.** And the AC50 [7]?
**A.** 35.1 µM (active)

**Q.** What about the outcome [8] of the same molecule?
**A.** inactive

**Q.** How did the outcome [1] turn out when `CC(=O)O[C@H](CC(=O)[O-])C[N+](C)(C)C` was run?
**A.** inactive

**Q.** How did the outcome [1] turn out when `CC(C)c1cccc(O)c1` was run?
**A.** inactive

**Q.** For `COC(C(=O)O)c1ccccc1` (configuration not stated), which AC50 [1] is on record?
**A.** 62.9 µM (active)

**Q.** Which outcome [1] does the source give for `CCCCCCCCCCC(CO)CCCCCCCC` (configuration not stated) here?
**A.** inactive

**Q.** Which outcome [1] does the source give for `c1ccc(CCCc2ccccn2)cc1` here?
**A.** inactive

**Q.** How did the outcome [1] turn out when `CC(C)(C)c1n[nH]c(=S)n(N)c1=O` was run?
**A.** inactive

**Q.** With `COc1ccc(O)cc1` as the molecule, how does the outcome [1] read?
**A.** inactive

**Q.** For `O=S(=O)(O)NC1CCCCC1`, which outcome [1] is on record?
**A.** inactive

**Q.** For `CCCCCCCCCCCCN(CCCCCCCCCCCC)CCCCCCCCCCCC`, which outcome [1] is on record?
**A.** inactive

**Q.** Which results are given for `CC(C)c1ccc(C(C)C)cc1`?
**A.** AC50 [2]: 66.5 µM (active); AC50 [3]: 36.1 µM (active); AC50 [4]: 29.1 µM (active); AC50 [5]: 36.8 µM (active); AC50 [6]: 29.9 µM (active); AC50 [7]: 34.6 µM (active); outcome [8]: inactive

**Q.** What does the source list for `CCCCCCCCCC=O`?
**A.** AC50 [2]: 59 µM (active); outcome [3]: inactive; outcome [4]: inactive; outcome [5]: inactive; outcome [6]: inactive; AC50 [7]: 32.3 µM (active); outcome [8]: inactive
